Assay results from PubChem BioAssay AID743158 (Broad Institute, 2013).
Measured potencies and affinities stand elsewhere. Unmarked numbers belong to inactive results. Calls of active or inactive are those of the source.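 The calls were made as follows: active = cell killing with a fitted half-maximal concentration at most twice the top valid dose tried; inconclusive = flat fit between -70 and -30 percent, or an invalid fit; inactive = the rest.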

Assay: A549 cell cytotoxicity, dose response, cytotoxicity control, CellTiter-Glo luminescence, dry powder, set 5 (AID 743158)
Details: A549 viability, CellTiter-Glo ATP luminescence, 72 h; series mostly up to 26 µM; activity change, negative = cytotoxicity: at the top concentration

SMILES	activity change, negative = cytotoxicity	outcome
Cc1ccc(OCCn2c(C)nc3ccccc32)cc1	15.3%	
Cc1ccc2c(c1)[nH]c(=S)n2CCOc1ccccc1	22.8%	
Cc1ccc(OCCn2c(=S)[nH]c3ccccc32)c(C(C)C)c1		inactive
Cc1ccc(C(C)C)c(OCCn2c(=S)[nH]c3ccccc32)c1	-4.67% [at 12 µM]	
COC(=O)C1=C(C)N(Cc2ccccc2)C(=S)NC1c1ccc(Br)cc1 (configuration not stated)	11.9%	
Cc1ccc(OCCn2c(=S)[nH]c3ccccc32)cc1	-5.22%	
CCOC(=O)c1c(-c2ccc(OC)cc2)csc1NC(=O)CN(C)CC(=O)N(C)C	-0.238%	
S=c1[nH]c2cccc(Cl)c2n1CCOc1ccccc1	3.73%	
Cc1ccc(OCCn2c(SCCO)nc3ccccc32)c(C(C)C)c1	-1.14%	
S=c1[nH]c2ccccc2n1CCOc1ccc(Cl)cc1	21.4%	
CCOc1ccc(OCCn2c(=S)[nH]c3ccccc32)cc1	-5.18%	
S=c1[nH]c2ccccc2n1CCOc1ccccc1	-11.1%	
Fc1ccccc1OCCn1c(=S)[nH]c2ccccc21	8.89%	
Cc1ccc(OCCn2cnc3ccccc32)cc1	13.4%	
O=c1[nH]c2ccccc2n1CCOc1ccccc1		inactive
COC(=O)C1=C(C)N(Cc2ccc(F)cc2)C(=S)NC1c1cccc(F)c1 (configuration not stated)	12.2%	
Cc1cccc(OCCn2c(=S)[nH]c3cc(C(F)(F)F)ccc32)c1	-7.82%	
CCOC(=O)c1c(NC(=O)CNCCN(C)C)sc(C)c1-c1ccccc1	19.6%	
COC(=O)C1=C(C)N(Cc2ccc(Br)cc2)C(=S)NC1c1ccc(OC)cc1 (configuration not stated)	7.24%	
Fc1cccc2c1[nH]c(=S)n2CCOc1ccccc1	22.4%	
Cc1ccccc1OCCn1c(=S)[nH]c2ccccc21	6.12%	
COC(=O)C1=C(C)N(Cc2ccc(Br)cc2)C(=S)NC1c1ccc(F)cc1 (configuration not stated)	14.4%	
CCOC(=O)c1c(NC(=O)CN2CCN(C)CC2)sc(C)c1-c1ccc(C)cc1	1.65% [at 12 µM]	
c1ccc(OCCn2cnc3ccccc32)cc1	-5.44%	
COC(=O)C1=C(C)N(Cc2ccc(Cl)cc2)C(=S)NC1c1ccc(Br)cc1 (configuration not stated)	10.9%	
CCOC(=O)c1c(-c2ccc(F)cc2)csc1NC(=O)CN1CCN(CC)CC1	7.96%	
CCOC(=O)c1c(-c2ccc(F)cc2)csc1NC(=O)CN1CCN(C)CC1	5.49%	
